What follows are sequences tested against PLA2G4F (assay: pooled miR-30 sensor sort-seq; sequence = guide strand). Conditions: shRNA.
Note: reference of the scale not given here.

Sequence | sensor-assay potency score (higher = more potent)
TCGTCTGTGATATTCACACTGC | -0.569
TTGTTCTTGATAGCAGTGCATC | -1.66
TTCTTGATAGCAGTGCATCCAG | -0.546
TTGCACATAGCAGTCGGCTTTG | -0.794
TTTGTCGCTCCACACCTGGGGC | -1.27
TAGTACTGTAGCCGCTCCGTGG | -1.01
TGAACTCGCACCACTCTGCAAA | -0.822
TTGGCCACTATCCTAGTCTGGG | -0.525
TAGAGTGTGGAGATGCACCAGG | -0.214
TATATTTGCATGATGTGGCCAC | 0.329
TTGCAGGTAACAGATCCGGGGT | -0.679
TTGTTCAGGACGTTGTATCGAC | 0.0752

These sequences were tested against PLA2R1 in the same assay as above. Conditions: shRNA.

Sequence | sensor-assay potency score (higher = more potent)
TTACTTTTAAATTTTATCCAGG | -0.532
TTTTGTAACAGAATCCACCATG | 0.0446
TTATCTGTGGTGAACAGTCCAA | -0.19
TTGAGCATTCAACCAAACCATC | -1.81
TAATGCACTGTTATCAGCCTGA | 0.301
TTTCTGAGCACAACTCTGGGTG | -0.349
TAGTATCACAACCTACTTCTGC | -0.635
